# Assay results as given in PubChem BioAssay (NCATS).
# Results filed as inconclusive are left out. Calls of active or inactive are those of the source. Unless noted, the call rests on the fitted dose curve; in most records, active means well fitted curve in the direction sought with a large enough effect; inconclusive means small, poorly fitted or top-dose-only effect, or another doubt; inactive means no such curve, though single readings can be large; an effect the other way counts as inactive or inconclusive.
# Legend:
# [1] = Quantitative High-Throughput drug screen in 47 multiple myeloma cell lines against the NCATS MIPE library collection: PCM6_Riken cell viability assay (AID 1919870); further: nearly all actives have a fitted effect of over 30% in size; further: potency means the concentration at half of the fitted maximal effect
# How it was run: (§1)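 500 cells/well; MIPE 4.0 drugs pin-transferred; 48 h, 37C, 5% CO2. CellTiter-Glo, 5 min RT, luminescence. Controls: DMSO 100%, media 0%.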
# [2] = Quantitative High-Throughput drug screen in 47 multiple myeloma cell lines against the NCATS MIPE library collection: KMS11_JCRBsus cell viability assay (AID 1919873); further: nearly all actives have a fitted effect of over 50% in size; further: potency means the concentration at half of the fitted maximal effect
# How it was run: as §1
# [3] = Quantitative High-Throughput drug screen in 47 multiple myeloma cell lines against the NCATS MIPE library collection: KMS28BM_JCRB cell viability assay (AID 1919874); further: nearly all actives have a fitted effect of over 35% in size; further: potency means the concentration at half of the fitted maximal effect
# How it was run: as §1
# [4] = qHTS drug screen for cell cycle checkpoint inhibitors in PARPi-resistant BRCA-mutant ovarian cancer cell lines. (AID 1963452; calls by dose curve; further: potency means the concentration at half of the fitted maximal effect); settings: PEO1/OlaR viability, CellTiter-Glo luminescence, 96 h; for Z-AUC: stronger effect = lower value
# How it was run: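 PEO1, PEO4 and PEO1/OlaR ovarian cancer cells, 600 per well, exposed 96 h at 37C to a dilution series. Viability read by CellTiter-Glo luminescence, normalized to DMSO and empty wells; activity summarized as Z-AUC.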
# [5] = Quantitative High-Throughput drug screen in 47 multiple myeloma cell lines against the NCATS MIPE library collection: RPMI8226_ATCC cell viability assay (AID 1919871); further: nearly all actives have a fitted effect of over 30% in size; further: potency means the concentration at half of the fitted maximal effect
# How it was run: as §1
# [6] = Quantitative High-Throughput drug screen in 47 multiple myeloma cell lines against the NCATS MIPE library collection: OPM2_DSMZ cell viability assay (AID 1919872); further: nearly all actives have a fitted effect of over 30% in size; further: potency means the concentration at half of the fitted maximal effect
# How it was run: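 CellTiter-Glo luminescence (ATP) after 48 h compound exposure, 37C/5% CO2; 500 cells/well; MIPE 4.0 approved/investigational drugs pinned in; DMSO = 100%, media only = 0% viability.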
# [7] = qHTS for identification of novel therapeutic agents for treatment of microphthalmiaassociated transcription factor (MiT) renal cell carcinoma (RCC) (AID 1963991; calls by dose curve; further: potency means the concentration at half of the fitted maximal effect); settings: CellTiter-Glo, 48 h; for z-score: stronger effect = lower value; for Potency: active = Z-AUC below -0.8 in all three lines
# How it was run: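 Viability of three TFE3-fusion renal carcinoma lines measured by CellTiter-Glo after 48 h treatment with each of 1912 compounds at 11 concentrations. Responses scaled between DMSO (100%) and empty wells (0%) before curve fitting.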
# [8] = qHTS profiling for inhibitors of Plasmodium falciparum proliferation (AID 504749);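 further: 0% = DMSO vehicle and full inhibition = artemisinin control; nearly all actives have a fitted effect of over 60% in size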; settings: P. falciparum in erythrocytes, SYBR Green DNA, 72 h, at 28.7 µM (top of the series)
# How it was run: (§2)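 SYBR Green fluorescence (ex 485 nm, em 535 nm) reports parasite DNA after 72 h compound exposure of infected red cells at 0.3% parasitemia, 2.5% hematocrit; signal normalized to 0.29 uM artemisinin and vehicle wells.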
# 3D7 = assay: as above; settings: P. falciparum in erythrocytes, SYBR Green DNA, 72 h; series mostly up to 28.7 µM
# How it was run: as §2
# [9] = measured here: PEO1 parental Z-AUC
# [10] = TFE3-RCC UOK109 viability, measured here: UOK109 Z-AUC
# [11] = TFE3-RCC viability, measured here: UOK124 Z-AUC
# [12] = TFE3-RCC viability, measured here: UOK145 Z-AUC
smiles,measurement,setting,value
CC(C)C[C@H](NC(=O)c1cc2ccccc2s1)C(=O)N1CCN(C(=O)[C@H](CO)NS(=O)(=O)c2ccc(Cl)cc2Cl)CC1,Potency,[1],23.5 µM (active)
same,Potency,[2],20.9 µM (active)
same,Potency,[3],20.9 µM (active)
same,Z-AUC,[4],-0.613 (inactive)
same,Z-AUC,[4]; [9],-0.17
same,Z-AUC,[4]; measured here: PEO4 Z-AUC,-1.13
CN(C)CCCNC(=O)c1ccc(-c2cc(O)c3ncccc3c2)cc1,Potency,[1],inactive
same,Potency,[5],18.7 µM (active)
same,Z-AUC,[4],-0.763 (inactive)
same,Z-AUC,[4]; [9],-0.299
same,Z-AUC,[4]; measured here: PEO4 Z-AUC,-0.292
CC(=O)OCC(=O)[C@@]1(O)CC[C@H]2[C@@H]3CCC4=CC(=O)C=C[C@]4(C)[C@@H]3[C@@H](O)C[C@@]21C,Potency,[1],inactive
same,Potency,[6],inactive
same,z-score,[7]; [10],0.953
same,z-score,[7]; [11],0.317
same,z-score,[7]; [12],-2.56
COc1cc2ncn(-c3cc(OCc4ccccc4S(C)(=O)=O)c(C#N)s3)c2cc1OC,Potency,[1],inactive
same,Potency,[5],inactive
same,Z-AUC,[4],0.942 (inactive)
same,Z-AUC,[4]; [9],0.779
same,Z-AUC,[4]; measured here: PEO4 Z-AUC,0.362
CCOC(=O)[C@H]1O[C@H]1C(=O)N[C@@H](CC(C)C)C(=O)NCCC(C)C,Potency,[1],5.9 µM (active)
same,Potency,[2],inactive
same,Potency,[3],inactive
same,z-score,[7]; [10],0.719
same,z-score,[7]; [11],0.357
same,z-score,[7]; [12],0.572
O=C(C=Cc1ccc(O)cc1)c1ccc(O)cc1O,Potency,[1],16.6 µM (active)
same,Potency,[2],10.5 µM (active)
same,Potency,[3],14.8 µM (active)
COc1ccc2c(c1)CC[C@H]1[C@@H]2CC[C@]2(C)[C@@H](NCCCCCCN3C(=O)C=CC3=O)CC[C@H]12,Potency,[1],inactive
same,Potency,[2],inactive
same,Potency,[3],inactive
same,z-score,[7]; [10],1.13
same,z-score,[7]; [11],0.647
same,z-score,[7]; [12],0.661
Cc1ccc2c(c1)c1c(n2CCc2ccc(C)nc2)CCN(C)C1,Potency,[1],inactive
same,Potency,[2],inactive
same,Potency,[3],inactive
CNC(=O)[C@H](Cc1ccccc1)NC(=O)[C@H](CC(C)C)[C@H](CSc1cccs1)C(=O)NO,Potency,[1],13.2 µM (active)
same,Potency,[6],18.7 µM (active)
same,Z-AUC,[4],-0.0435 (inactive)
same,Z-AUC,[4]; [9],-0.157
same,Z-AUC,[4]; measured here: PEO4 Z-AUC,0.653
CC(C)CN(C[C@@H](O)[C@H](Cc1ccccc1)NC(=O)O[C@H]1CO[C@H]2OCC[C@H]21)S(=O)(=O)c1ccc(N)cc1,Potency,[1],4.69 µM (active)
same,Potency,[6],inactive
same,Potency,[2],9.35 µM (active)
same,"activity, negative = inhibition",[8]; parasite line A,1% (inactive)
same,"activity, negative = inhibition",[8]; parasite line B,-15.6% (inactive)
same,Potency,3D7,inactive
CC(C)CNc1ccnc(NCc2csc(-c3ccccc3)n2)n1,Potency,[1],14.8 µM (active)
same,Potency,[2],13.2 µM (active)
same,Potency,[3],16.6 µM (active)
same,Z-AUC,[4],-1 (inactive)
same,Z-AUC,[4]; [9],-0.906
same,Z-AUC,[4]; measured here: PEO4 Z-AUC,-0.83
Cc1ccc(C(=O)N(CCCN)[C@@H](c2nc3cc(Cl)ccc3c(=O)n2Cc2ccccc2)C(C)C)cc1,Potency,[1],5.26 µM (active)
same,Potency,[6],inactive
same,Potency,[4],0.0098 µM (active)
same,Z-AUC,[4]; [9],-2.53
same,Z-AUC,[4]; measured here: PEO4 Z-AUC,-2.45
same,Potency,[7]; TFE3-RCC UOK109 viability,0.00166 µM (active)
same,z-score,[7]; [10],-2.23
same,z-score,[7]; [11],-1.53
same,z-score,[7]; [12],-1.7
OC(c1cc(C(F)(F)F)nc2c(C(F)(F)F)cccc12)C1CCCCN1 (stereo not given),Potency,[1],13.2 µM (active)
same,Potency,[6],23.5 µM (active)
same,Potency,[2],11.8 µM (active)
same,Z-AUC,[4],0.945 (inactive)
same,Z-AUC,[4]; [9],0.285
same,Z-AUC,[4]; measured here: PEO4 Z-AUC,0.429
Cc1c(-c2cccc3c(CCCOc4cccc5ccccc45)c(C(=O)O)n(Cc4cccnc4)c23)c(COc2ccc(N3CCN([S+](=O)([O-])N(C)C)CC3)cc2)nn1C,Potency,[1],inactive
same,Potency,[6],16.6 µM (active)
Cc1ccc(C(=O)N(CCCN)[C@@H](c2oc3cc(Cl)ccc3c(=O)c2Cc2ccccc2)C(C)C)cc1,Potency,[1],9.35 µM (active)
same,Potency,[6],inactive
same,Potency,[2],inactive
same,Potency,[4],8.71 µM (active)
same,Z-AUC,[4]; [9],-2.6
same,Z-AUC,[4]; measured here: PEO4 Z-AUC,-2.5
same,Potency,[7]; TFE3-RCC UOK109 viability,37.2 µM (active)
same,z-score,[7]; [10],-1.98
same,z-score,[7]; [11],-1.71
same,z-score,[7]; [12],-2
CC(C)N(CCCNC(=O)Nc1ccc(C(C)(C)C)cc1)C[C@H]1O[C@@H](n2cc(Br)c3c(N)ncnc32)[C@H](O)[C@H]1O,Potency,[1],23.5 µM (active)
same,Potency,[2],18.7 µM (active)
C=CC[N+]1([C@H]2C[C@H]3[C@@H]4CC[C@H]5C[C@H](O)[C@@H](N6CCOCC6)C[C@]5(C)[C@@H]4CC[C@]3(C)[C@H]2OC(C)=O)CCCC1,Potency,[1],inactive
same,Potency,[6],inactive
same,Potency,[2],inactive
same,Potency,[3],inactive
same,z-score,[7]; [10],0.798
same,z-score,[7]; [11],0.675
same,z-score,[7]; [12],0.368
Cc1cnc(Nc2cccc(CN3CCOCC3)c2)nc1Nc1cccc(S(=O)(=O)NC(C)(C)C)c1,Potency,[1],6.62 µM (active)
same,Potency,[6],9.35 µM (active)
Cc1ccc2c(c1)C(=O)[C@]1(O)CCN(c3ccccc3)C1=N2,Potency,[1],inactive
same,Potency,[6],inactive
same,Potency,[3],10.5 µM (active)
same,Z-AUC,[4],1.54 (inactive)
same,Z-AUC,[4]; [9],1.18
same,Z-AUC,[4]; measured here: PEO4 Z-AUC,1.07
CCC=CC[C@H]1C(=O)CC[C@@H]1CC(=O)OC,Potency,[1],inactive
same,Potency,[6],inactive
same,Potency,[2],inactive
same,Potency,[3],inactive
same,z-score,[7]; [10],-0.107
same,z-score,[7]; [11],0.558
same,z-score,[7]; [12],0.356
CNc1nc(-c2ccc3c(N)n[nH]c3c2)cc(N2C[C@@H](C(=O)NC3CCCCC3)CC[C@@H]2C)n1,Potency,[1],18.7 µM (active)
same,Potency,[6],23.5 µM (active)
same,Potency,[2],5.26 µM (active)
same,Potency,[3],23.5 µM (active)
CNc1nc(Nc2ccc(C(=O)N3CCOCC3)cc2OC)ncc1Cl,Potency,[1],16.6 µM (active)
same,Potency,[6],inactive
same,Potency,[2],inactive
same,Potency,[3],inactive
same,Z-AUC,[4],-0.915 (inactive)
same,Z-AUC,[4]; [9],-0.00443
same,Z-AUC,[4]; measured here: PEO4 Z-AUC,0.143
same,z-score,[7]; [10],0.622
same,z-score,[7]; [11],-0.0223
same,z-score,[7]; [12],0.626
CCC(c1ccc(O)cc1)C(CC)c1ccc(O)cc1 (stereo not given),Potency,[5],inactive
N#CC(c1ccc(Cl)cc1)c1c(Cl)cc(-n2ncc(=O)[nH]c2=O)cc1Cl (stereo not given),Potency,[1],23.5 µM (active)
same,Potency,[3],inactive
same,Z-AUC,[4],-0.392 (inactive)
same,Z-AUC,[4]; [9],-1.19
same,Z-AUC,[4]; measured here: PEO4 Z-AUC,-1.22
same,"activity, negative = inhibition",[8]; parasite line A,-9.47% (inactive)
same,"activity, negative = inhibition",[8]; parasite line B,-1.8% (inactive)
same,Potency,3D7,inactive
